Experimental data published in PubChem BioAssay.
Calls of active or inactive are those of the source.

Assays:
[1] = system: Human papillomavirus type 1a protein E7 (residues 44-93); test: small molecules binding HPV E7 44-93 – biochemical, small-molecule microarray, residues 44-93, 635 nm fluorescence, primary screen (AID 1108); conditions: fluorescence 635 nm, higher = more signal;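 note: E7 fragment applied at 1 µg/mL in TBST for 1 h at 4 C; score combines spot fluorescence with its signal to noise ratio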
[2] = hepatitis C replication reporter changes, two-sided – Huh7 cells, luciferase reporter, HCV replication inhibitor project, primary screen (AID 1109); conditions: Huh7 HCV replicon luciferase reporter, 48 h; higher = more signal;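 note: huh7 hepatoma cells harbouring a luciferase neomycin HCV replicon reporter; luciferase luminescence as measure of HCV replicon replication; test concentration not given here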
[3] = biological target: Left-right determination factor 2 (Homo sapiens) (UniProt O00292); test: small molecules binding LEFTY2 protein – biochemical, small-molecule microarray, 635 nm fluorescence scan, primary screen (AID 1110); conditions: higher = more signal
[4] = biological target: Calmodulin-1 (Homo sapiens) (UniProt P0DP23); test: small molecules binding calmodulin-1 with EGTA – biochemical, small-molecule microarray, Cy5-labelled CALM1, profiling panel (AID 1111); conditions: Cy5-CALM1 binding fluorescence, higher = more signal;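 note: labelled calmodulin applied in Tris saline Tween buffer holding calcium plus EGTA and DTT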
[5] = biological target: Calmodulin-1 (Homo sapiens) (UniProt P0DP23); test: small molecules binding Ca-loaded calmodulin-1 – biochemical, small-molecule microarray, Cy5-labelled CALM1, plus calcium, artefact control for SMM control-protein annotation, profiling panel (AID 1112); conditions: Cy5-CALM1 binding fluorescence, higher = more signal;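 note: score merges spot fluorescence with signal to noise from triplicate slides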
[6] = probe aWnt5a binding to arrayed compounds – biochemical, biotinylated probe, 635/667 nm fluorescence, primary screen (AID 1113); conditions: small-molecule microarray, higher = more signal;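 note: score merges 667 nm fluorescence intensity with signal-to-noise per printed feature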
[7] = probe aShh binding to arrayed compounds – biochemical, biotinylated probe, 635/667 nm fluorescence, primary screen (AID 1114); conditions: small-molecule microarray, higher = more signal;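 note: probe is biotin-labelled aShh protein from a stem cell growth factor screen; measures binding of labelled protein to compounds printed on the slide; score merges feature fluorescence at 667 nm with signal-to-noise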
[8] = probe aNog binding to arrayed compounds – biochemical, biotinylated probe, 635/667 nm fluorescence, primary screen (AID 1115); conditions: small-molecule microarray, higher = more signal;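 note: probe is biotinylated aNog protein used at 0.15 µg/mL for 1 h at 4 C; z-score combines 667 nm fluorescence of each spot with its signal to noise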
[9] = biological target: Torsin-1A-interacting protein 1 (Homo sapiens) (UniProt Q5JTV8); test: compound microarray binding of lysate hLAP1 – cell lysate, small-molecule microarray, COS7 lysate, 635/667 nm fluorescence, primary screen (AID 1116); conditions: 635 nm fluorescence, higher = more signal
[10] = biological target: Alpha-bungarotoxin (Bungarus multicinctus) (UniProt P60615); test: compounds binding labelled alpha-BTX control protein – biochemical, small-molecule microarray, Alexa647 label, 635/667 nm fluorescence, artefact control for SMM control protein annotation, profiling panel (AID 1117); conditions: alpha-BTX-A647 binding fluorescence, higher = more signal
[11] = biological target: Albumin (Bos taurus) (UniProt P02769); test: compounds binding labelled BSA control protein – biochemical, small-molecule microarray, Alexa647 label, 635/667 nm fluorescence, artefact control for SMM control protein annotation, profiling panel (AID 1118); conditions: BSA-A647 binding, fluorescence 635 nm, higher = more signal;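 note: score merges 667 nm emission intensity and signal-to-noise per printed compound spot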
[12] = probe aXIP binding to arrayed compounds – biochemical, NeuroSMM set, 635/667 nm fluorescence, primary screen (AID 1119); conditions: small-molecule microarray, higher = more signal, called active from +8 up or from −8 down;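 note: probe is the protein aXip251-270 applied at 1 µg/mL to compound-printed slides; binding of probe to printed compounds measured as 667 nm fluorescence plus signal to noise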
[13] = probe aNOTCH3 binding on compound microarray – biochemical, small-molecule microarray, 635/667 nm fluorescence, primary screen (AID 1120); conditions: higher = more signal;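 note: probe is a biotin-tagged antibody raised against NOTCH3 rather than NOTCH3 protein; score merges spot fluorescence near 667 nm with spot signal to noise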
[14] = probe aNOTCH2 binding on compound microarray – biochemical, small-molecule microarray, 635/667 nm fluorescence, primary screen (AID 1121); conditions: higher = more signal;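 note: score merges feature fluorescence read at 667 nm with its signal to noise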
[15] = biological target: Carbonic anhydrase 2 (Homo sapiens) (UniProt P00918); test: compounds binding carbonic anhydrase 2 – biochemical, small-molecule microarray, Alexa647-labelled CAII, profiling panel (AID 1122); conditions: CAII-A647 binding fluorescence, higher = more signal
[16] = COS7 lysate on small-molecule microarray, probe aHis, 635 nm (AID 1123); conditions: COS7 cell lysate, fluorescence, higher = more signal;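 note: z-score combines 667nm fluorescence intensity with signal-to-noise per printed compound spot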
[17] = probe aLAP1 signal on lysate-treated microarray – cell lysate, small-molecule microarray, COS7 lysate, primary screen (AID 1124); conditions: probe aLAP1, fluorescence, higher = more signal;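 note: lysate comes from COS7 cells expressing LAP1 and is applied at 0.3 µg/mL; score merges spot fluorescence near 667 nm with signal-to-noise over triplicate slides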
[18] = system: Sam68 (KHDRBS1); test: compounds binding KHDRBS1 protein – biochemical, small-molecule microarray, 635 nm fluorescence, primary screen (AID 1125); conditions: higher = more signal;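 note: score merges 667 nm channel intensity with signal to noise over triplicate slides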
[19] = system: Chordin-like protein 2 (CHRDL2); test: compounds binding chordin-like 2 – biochemical, small-molecule microarray, 635 nm fluorescence, primary screen (AID 1126); conditions: fluorescence 635 nm, higher = more signal;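 note: printed compound slides probed with Chrdl2 protein at 4 µg/mL for 1 h at 4 C; score merges 667 nm emission intensity with signal to noise over three replicate slides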
[20] = biological target: Concanavalin-A (Canavalia ensiformis) (UniProt P02866); test: compounds binding concanavalin A lectin – biochemical, small-molecule microarray, Alexa647 label, 635 nm, artefact control for SMM control protein annotation, primary screen (AID 1127); conditions: ConA-A647 binding fluorescence, higher = more signal;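 note: z combines 667 nm emission intensity with signal-to-noise across three replicate slides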
Sequence of Concanavalin-A (Canavalia ensiformis) (P02866 whole entry, looked up): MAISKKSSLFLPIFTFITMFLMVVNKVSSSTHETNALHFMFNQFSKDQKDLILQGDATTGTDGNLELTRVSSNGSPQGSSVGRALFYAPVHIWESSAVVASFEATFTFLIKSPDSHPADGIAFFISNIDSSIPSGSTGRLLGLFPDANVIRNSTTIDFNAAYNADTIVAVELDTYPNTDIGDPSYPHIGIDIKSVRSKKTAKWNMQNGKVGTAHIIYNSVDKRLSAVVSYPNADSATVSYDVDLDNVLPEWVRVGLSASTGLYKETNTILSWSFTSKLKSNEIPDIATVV

Sequence of Albumin (Bos taurus) (P02769 whole entry, looked up): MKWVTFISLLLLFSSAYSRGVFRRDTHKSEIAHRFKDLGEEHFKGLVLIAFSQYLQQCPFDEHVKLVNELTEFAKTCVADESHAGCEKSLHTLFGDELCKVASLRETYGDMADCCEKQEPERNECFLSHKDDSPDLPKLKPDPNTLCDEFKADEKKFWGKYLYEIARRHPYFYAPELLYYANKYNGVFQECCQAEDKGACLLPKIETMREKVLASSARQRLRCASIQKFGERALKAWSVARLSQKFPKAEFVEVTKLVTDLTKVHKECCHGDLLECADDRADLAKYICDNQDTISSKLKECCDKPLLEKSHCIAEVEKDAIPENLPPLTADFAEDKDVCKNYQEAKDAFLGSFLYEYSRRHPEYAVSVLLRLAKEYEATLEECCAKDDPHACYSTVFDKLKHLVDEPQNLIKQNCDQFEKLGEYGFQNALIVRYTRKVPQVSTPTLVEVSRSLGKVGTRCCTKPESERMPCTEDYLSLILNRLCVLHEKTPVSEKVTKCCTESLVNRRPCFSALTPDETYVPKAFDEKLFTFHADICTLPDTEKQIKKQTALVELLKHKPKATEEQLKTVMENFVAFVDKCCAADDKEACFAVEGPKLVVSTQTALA
Sequence of Left-right determination factor 2 (Homo sapiens) (O00292 whole entry, looked up): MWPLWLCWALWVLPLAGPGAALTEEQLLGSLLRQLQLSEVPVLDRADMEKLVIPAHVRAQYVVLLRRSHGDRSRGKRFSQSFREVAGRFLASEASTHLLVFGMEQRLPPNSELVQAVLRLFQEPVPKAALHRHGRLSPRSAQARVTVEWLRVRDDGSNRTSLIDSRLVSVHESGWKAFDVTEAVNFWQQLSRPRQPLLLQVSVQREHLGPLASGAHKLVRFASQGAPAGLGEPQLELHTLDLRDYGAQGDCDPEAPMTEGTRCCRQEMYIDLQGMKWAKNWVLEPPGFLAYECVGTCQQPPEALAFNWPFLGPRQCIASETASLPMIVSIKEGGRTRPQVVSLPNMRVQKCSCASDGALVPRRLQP
Sequence of Torsin-1A-interacting protein 1 (Homo sapiens) (Q5JTV8 whole entry, looked up): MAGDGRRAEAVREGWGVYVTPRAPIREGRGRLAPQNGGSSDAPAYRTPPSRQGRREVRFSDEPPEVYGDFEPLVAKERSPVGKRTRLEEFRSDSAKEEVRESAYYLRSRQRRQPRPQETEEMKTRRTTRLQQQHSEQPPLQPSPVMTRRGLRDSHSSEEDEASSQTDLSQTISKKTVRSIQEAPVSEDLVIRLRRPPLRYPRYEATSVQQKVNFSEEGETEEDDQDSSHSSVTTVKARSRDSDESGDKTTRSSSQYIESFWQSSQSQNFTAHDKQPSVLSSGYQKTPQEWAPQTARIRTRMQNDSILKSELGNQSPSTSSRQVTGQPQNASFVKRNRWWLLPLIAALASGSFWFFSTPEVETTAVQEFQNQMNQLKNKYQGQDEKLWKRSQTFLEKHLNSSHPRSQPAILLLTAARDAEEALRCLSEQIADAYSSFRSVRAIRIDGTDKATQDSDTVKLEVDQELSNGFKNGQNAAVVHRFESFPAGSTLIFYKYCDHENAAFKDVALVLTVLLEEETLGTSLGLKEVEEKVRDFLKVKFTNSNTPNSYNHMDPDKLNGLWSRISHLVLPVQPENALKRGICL
Sequence of Alpha-bungarotoxin (Bungarus multicinctus) (P60615 whole entry, looked up): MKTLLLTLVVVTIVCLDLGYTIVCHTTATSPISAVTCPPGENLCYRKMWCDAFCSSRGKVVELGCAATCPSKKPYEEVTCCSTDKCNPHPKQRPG

Structure (SMILES)	composite z-score [1]	z-score [2]	composite z-score [3]	composite z-score [4]	composite z-score [5]	composite z-score [6]	composite z-score [7]	composite z-score [8]	composite z-score [9]	composite z-score [10]	composite z-score [11]	composite Z-score [12]	composite z-score [13]	composite z-score [14]	composite z-score [15]	composite z-score [16]	composite z-score [17]	composite z-score [18]	composite z-score [19]	composite z-score [20]
CCc1cc2c(nc1CC)CCN(CCC(C)=NO[C@@H](C)c1cc(-c3c(C)cc(C)cc3C)no1)C2	0.0525	-1.87	-0.368	0.0642	-0.363	-0.195	-0.0709	0.0014	0.0675	0.297	0.417	-0.128 (inactive)	-0.146	-0.0649	-0.195	0.778	-0.126	0.353	-0.121	0.765
CC(CCN1CCc2nc(-c3ccccc3)c(-c3ccccc3)cc2C1)=NOC(C)CN1CCCCc2nc(C)c(C)cc21 (stereo not given)	1.27	-2.03	0.573	0.578	-0.0705	-0.0819	-0.202	-0.077	0.787	0.799	0.56	0.766 (inactive)	0.0379	-0.14	0.209	0.789	0.154	1.28	0.308	1.05
CO[C@@H]1COC(=O)CCC[C@@H](C)[C@H](OC)COC(=O)[C@H](Cc2ccccc2)NC(=O)CC=C[C@H]1C	-1.68	-1.48	0.714	-1.16	-1.81	-0.197	0.194	0.0596	-0.405	-0.0864	-0.603	0.274 (inactive)	-0.16	-0.175	-0.571	-1.42	-0.34	-1.56	1.39	-1.21
CN(C)c1ccc(C(O)C2C=CC3C(=O)N(c4ccccc4)C(=O)C3N2Nc2ccccc2F)cc1 (stereo not given)	1.31	-0.369	-0.633	0.104	-0.472	-0.0685	0.275	0.471	0.838	0.738	0.62	-0.122 (inactive)	0.134	0.0605	0.522	1.11	-0.301	0.87	-0.371	0.676
CCOC(=O)NN=C1C[C@@H](O)[C@@H](O)[C@@H]2[C@@H]3C(=O)N(CC)C(=O)[C@@H]3CC[C@@H]12	0.788	-0.161	0.651	-0.21	-0.264	-0.118	-0.0977	-0.213	0.197	0.595	0.338	0.112 (inactive)	-0.0864	-0.125	0.735	0.472	-0.0313	0.976	0.0151	0.481
CN1C(=O)C2C=CC(C(O)c3ccc(Br)cc3)N(N(c3ccccc3)c3ccccc3)C2C1=O (stereo not given)	0.962	-1.01	-0.0937	1.16	0.428	0.0873	0.0639	0.654	0.513	1.12	0.296	0.49 (inactive)	-0.0003	-0.0976	0.106	1.04	-0.068	0.676	-0.815	0.951
C=CC[C@@H]1C=C[C@H](ON=C(C)CCN2CCc3nc(CC)c(CC)cc3C2)[C@@H](CO)O1	0.714	-1.57	0.83	-0.42	-1.34	0.0634	0.0952	0.222	0.779	0.243	0.7	-2.12 (inactive)	0.325	-0.131	0.221	0.226	0.38	0.822	0.971	-0.442
C[C@@H](c1ccccc1)N1C(=O)[C@H]2[C@H]3[C@H](O)[C@H](O)CC(=NOC[C@@H](O)COCc4ccco4)[C@@H]3CC[C@H]2C1=O	-0.856	0.816	-0.433	-0.495	-0.307	-0.124	-0.0863	-0.413	-0.375	0.556	0.819	0.528 (inactive)	-0.161	-0.185	0.279	-0.359	-0.254	-0.779	-0.727	-1.07
C#CCCCON=C1C[C@@H](O)[C@@H](O)[C@@H]2[C@@H]3C(=O)N(Cc4ccccc4)C(=O)[C@@H]3CC[C@H]12	0.154	-1.08	0.451	-0.0441	-0.273	-0.154	-0.138	-0.0245	0.28	0.234	0.344	0.497 (inactive)	-0.056	-0.2	-0.009	0.363	-0.316	-0.0716	0.477	0.372
CCN1C(=O)[C@H]2[C@H]3[C@H](O)[C@H](O)CC(=NO[C@@H]4O[C@H](CO)[C@@H](O)[C@H](O)[C@H]4O)[C@@H]3CC[C@H]2C1=O	-2.4	0.26	-0.251	-0.665	-0.813	-0.18	-0.545	-0.1	-0.442	-0.479	-0.647	0.103 (inactive)	-0.213	-0.203	-0.12	-1.22	-0.378	-1.5	-0.229	-1.14
C=CC[C@@H]1C=C[C@H](ON=Cc2ccc(C(=O)N3[C@H](c4ccc(C)cc4)[C@@H](C)CC[C@H]3C(=O)OC)cc2)[C@@H](CO)O1	0.792	-1.52	0.432	-0.36	-0.621	-0.148	-0.16	-0.0337	0.0268	-0.255	0.36	0.0811 (inactive)	-0.0971	-0.132	-0.0234	0.556	0.116	0.632	0.714	-0.404
